Drawing on PubChem BioAssay, this text covers inhibition for 15 compounds.

A number with no mark means an inactive call. Active and inactive are the calls of the source. Rule as the data show it, unless noted: active = inhibition above about 36%; inactive = the rest.

The test system of test [1] is transactivating tegument protein VP16 (Human herpesvirus 1). Description: VP16 transactivation reporter inhibitors, counter-screen for SRC2 inhibitor project, cell-based, luminescence, single concentration (AID 652007). The conditions noted are these: cell-based VP16 transactivation luciferase reporter, at 8.9 µM, hits give high values.
Test [2] addresses Nuclear receptor coactivator 2 (Homo sapiens) (UniProt Q15596). Description: SRC2 coactivator transcriptional activity inhibitors, confirmation, cell-based, luminescence, HEK293, triplicate (AID 652008;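 active = mean inhibition above 46.5%, the solvent-only control mean plus 3 SD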;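 also: 0% = DMSO-treated cells and 100% = Gossypol at 36 µM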). The conditions noted are these: HEK293 GAL4-SRC2 luciferase reporter, at 8.9 µM, hits give high values.

Nuclear receptor coactivator 2 (Homo sapiens), sequence (Q15596 whole entry, looked up, the tested form may be a part): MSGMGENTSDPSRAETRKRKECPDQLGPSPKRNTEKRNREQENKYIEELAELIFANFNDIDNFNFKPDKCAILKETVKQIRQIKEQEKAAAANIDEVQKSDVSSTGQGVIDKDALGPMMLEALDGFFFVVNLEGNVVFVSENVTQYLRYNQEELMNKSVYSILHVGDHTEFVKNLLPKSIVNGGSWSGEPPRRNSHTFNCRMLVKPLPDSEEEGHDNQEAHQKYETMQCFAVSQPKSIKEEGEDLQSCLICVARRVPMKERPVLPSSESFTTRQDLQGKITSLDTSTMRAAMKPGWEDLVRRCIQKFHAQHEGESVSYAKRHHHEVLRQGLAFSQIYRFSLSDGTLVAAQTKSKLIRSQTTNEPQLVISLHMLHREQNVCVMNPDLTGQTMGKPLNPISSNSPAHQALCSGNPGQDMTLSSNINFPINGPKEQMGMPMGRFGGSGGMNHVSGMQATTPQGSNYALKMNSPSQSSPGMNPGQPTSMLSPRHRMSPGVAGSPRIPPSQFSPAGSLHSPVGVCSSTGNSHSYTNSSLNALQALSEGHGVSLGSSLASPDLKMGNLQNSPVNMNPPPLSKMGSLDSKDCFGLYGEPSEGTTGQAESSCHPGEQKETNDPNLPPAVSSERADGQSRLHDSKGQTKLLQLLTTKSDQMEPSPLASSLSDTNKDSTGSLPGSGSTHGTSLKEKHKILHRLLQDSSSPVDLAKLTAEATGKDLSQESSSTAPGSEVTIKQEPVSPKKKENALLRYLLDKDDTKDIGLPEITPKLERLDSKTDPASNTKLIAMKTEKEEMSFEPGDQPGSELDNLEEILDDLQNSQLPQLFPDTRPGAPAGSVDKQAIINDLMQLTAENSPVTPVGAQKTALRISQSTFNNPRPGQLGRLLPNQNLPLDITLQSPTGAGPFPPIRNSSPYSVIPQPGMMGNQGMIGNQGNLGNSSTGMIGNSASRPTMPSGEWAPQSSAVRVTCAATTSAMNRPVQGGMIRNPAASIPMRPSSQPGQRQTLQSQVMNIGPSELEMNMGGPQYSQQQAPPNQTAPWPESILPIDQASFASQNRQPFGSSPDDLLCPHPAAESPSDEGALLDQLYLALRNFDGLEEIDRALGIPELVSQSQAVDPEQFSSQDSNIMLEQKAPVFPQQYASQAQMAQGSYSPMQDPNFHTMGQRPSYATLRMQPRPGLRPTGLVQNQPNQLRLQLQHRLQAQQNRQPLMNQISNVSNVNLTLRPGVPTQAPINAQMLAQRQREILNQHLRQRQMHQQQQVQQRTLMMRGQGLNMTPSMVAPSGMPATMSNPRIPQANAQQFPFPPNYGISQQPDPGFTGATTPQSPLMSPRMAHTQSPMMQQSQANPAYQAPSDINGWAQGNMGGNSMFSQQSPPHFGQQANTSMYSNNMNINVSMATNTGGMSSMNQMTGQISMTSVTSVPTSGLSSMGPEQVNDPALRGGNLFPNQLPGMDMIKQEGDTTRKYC

In the case of `COc1cccc(-c2nc(-c3ccccn3)no2)c1`, the inhibition was -20.4% in test [1] and 24.9% in test [2].

Consider `CC(C)C[C@@H]1COc2cc(Br)ccc2S(=O)(=O)N1Cc1cn(CCC2OCCCO2)nn1`, for which the inhibition in test [1] is -3.85%; in test [2], 3.37%.

For the compound `O=C(Nc1cccc(F)c1)c1cccnc1`, the inhibition in test [1] is 1.51%; in test [2] it was -2.72%.

Consider `COCCN(C(=O)CCC(=O)Nc1nccs1)C(C(=O)NC(C)(C)C)c1ccc(C)cc1` (stereo not given), for which the values for the inhibition in test [1] and in test [2] were 11.2% and 5.44%, respectively.

On to `c1ccc(-n2cnc3ccccc32)cc1`, for which the values for the inhibition in test [1] and in test [2] were -25.6% and 5.17%, respectively.

Regarding `CN(C)c1ccc(NC(=S)c2ccccn2)cc1`, the inhibition in test [1] was 1.77%; in test [2], 59.6% (active).

As to `CCNC(=O)C1(C)CCCN(Cc2csc(-c3ccccc3)n2)C1` (stereo not given), the values for the inhibition in test [1] and in test [2] were -30.6% and -4.83%, respectively.

Turning to `CCn1nc(C)cc1-c1nnc(Sc2ncc([N+](=O)[O-])s2)n1C`, the inhibition in test [1] is 85.2% (active); in test [2], 93.9% (active).

As to `O=C(O)c1cccc(CSc2nnc(-c3ccc(Cl)cc3)o2)c1`, the inhibition in test [1] is 41.3% (active); in test [2] it was 43.1%.

With `O=C(NC1CC1)c1ccc(-c2nc3ccccc3s2)s1`, the inhibition is -51.1% in test [1] and 16.9% in test [2].

For the compound `COc1ccc(C(=O)Nc2nc3ccccc3[nH]2)cc1`, the inhibition in test [1] was -57.5%; in test [2], 13.5%.

With `CC1CCCc2sc3ncn(N)c(=N)c3c21` (stereo not given), the inhibition in test [1] is -0.69%; in test [2], 1.19%.

As for `Cc1ccc(-c2noc(CCCC(=O)NC3CCCC3)n2)cc1`, the figures for the inhibition in test [1] and in test [2] were 20.1% and 42.4%, respectively.

As to `CC1CCCC(C)N1C(=O)c1cccc2c1-c1ccccc1/C2=N/O` (stereo not given), the results for the inhibition in test [1] and in test [2] were -10.5% and 8.15%, respectively.

On to `Cc1c(C)n(Cc2ccccc2)c2ncnc(Cl)c12`, for which the inhibition in test [1] was 19.1%; in test [2], 39.9%.

The inhibition is the relative decrease from the control value, in per cent.
